Test results published in PMC11006913.

Columns and labels:
Assay in all cases: PBM; 200 nM protein, PBS
Settings in all cases: dsDNA, one strand shown
HESX1 [1] = biological target: HESX1 (Homo sapiens, UniProt Q9UBX0 95-180, R165K)
HESX1 [2] = biological target: HESX1 (Homo sapiens, UniProt Q9UBX0 95-180)
PROP1 [3] = biological target: PROP1 (Homo sapiens, UniProt O75360 56-141)
HESX1 [4] = biological target: HESX1 (Homo sapiens, UniProt Q9UBX0 95-180, R109Q)
PROP1 [5] = biological target: PROP1 (Homo sapiens, UniProt O75360 56-141, R99H)
PROP1 (Homo sapiens, UniProt O75360 56-141, R99H), sequence (O75360 56-141 R99H): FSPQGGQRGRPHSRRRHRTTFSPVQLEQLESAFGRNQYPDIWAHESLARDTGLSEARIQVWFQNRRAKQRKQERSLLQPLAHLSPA

HESX1 [6] = biological target: HESX1 (Homo sapiens, UniProt Q9UBX0 95-180, P111T)
HESX1 (Homo sapiens, UniProt Q9UBX0 95-180, P111T), sequence (Q9UBX0 95-180 P111T): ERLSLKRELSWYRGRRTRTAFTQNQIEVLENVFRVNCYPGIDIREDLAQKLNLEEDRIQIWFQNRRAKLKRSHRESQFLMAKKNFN

PROP1 [7] = biological target: PROP1 (Homo sapiens, UniProt O75360 56-141, F88S)
PROP1 (Homo sapiens, UniProt O75360 56-141, F88S), sequence (O75360 56-141 F88S): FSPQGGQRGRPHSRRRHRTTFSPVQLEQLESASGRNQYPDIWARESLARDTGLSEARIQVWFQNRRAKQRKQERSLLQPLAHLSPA

HESX1 [8] = biological target: HESX1 (Homo sapiens, UniProt Q9UBX0 95-180, F115L)
HESX1 (Homo sapiens, UniProt Q9UBX0 95-180, F115L), sequence (Q9UBX0 95-180 F115L): as the sequence (Q9UBX0 95-180 P111T) above, with T17P, F21L counted along it

HESX1 (Homo sapiens, UniProt Q9UBX0 95-180, R165K), sequence (Q9UBX0 95-180 R165K): as the sequence (Q9UBX0 95-180 P111T) above, with T17P, R71K counted along it
HESX1 (Homo sapiens, UniProt Q9UBX0 95-180), sequence (Q9UBX0 95-180): as the sequence (Q9UBX0 95-180 P111T) above, with T17P counted along it
HESX1 (Homo sapiens, UniProt Q9UBX0 95-180, R109Q), sequence (Q9UBX0 95-180 R109Q): as the sequence (Q9UBX0 95-180 P111T) above, with R15Q, T17P counted along it
PROP1 (Homo sapiens, UniProt O75360 56-141), sequence (O75360 56-141): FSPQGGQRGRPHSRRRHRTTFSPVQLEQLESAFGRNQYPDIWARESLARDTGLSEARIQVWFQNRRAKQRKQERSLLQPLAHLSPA

Row | Sequence | binding signal (HESX1 [1]) | binding signal (HESX1 [2]) | binding signal (PROP1 [3]) | binding signal (HESX1 [4]) | binding signal (PROP1 [5]) | binding signal (HESX1 [6]) | binding signal (PROP1 [7]) | binding signal (HESX1 [8])
1 | GAAAGGCC | 6.41 upbm affinity estimate (log intensity, higher = more binding, comparable within an allelic series) | 6.39 upbm affinity estimate (log intensity, higher = more binding, comparable within an allelic series) | 6.76 upbm affinity estimate (log intensity, higher = more binding, comparable within an allelic series) | 6.49 upbm affinity estimate (log intensity, higher = more binding, comparable within an allelic series) | 6.79 upbm affinity estimate (log intensity, higher = more binding, comparable within an allelic series) | 6.47 upbm affinity estimate (log intensity, higher = more binding, comparable within an allelic series) | 6.75 upbm affinity estimate (log intensity, higher = more binding, comparable within an allelic series) | 6.63 upbm affinity estimate (log intensity, higher = more binding, comparable within an allelic series)
2 | CAGGTCGG | 6.41 upbm affinity estimate (log intensity, higher = more binding, comparable within an allelic series) | 6.42 upbm affinity estimate (log intensity, higher = more binding, comparable within an allelic series) |  | 6.6 upbm affinity estimate (log intensity, higher = more binding, comparable within an allelic series) |  | 6.48 upbm affinity estimate (log intensity, higher = more binding, comparable within an allelic series) |  | 6.57 upbm affinity estimate (log intensity, higher = more binding, comparable within an allelic series)
3 | AGGACCCC | 6.46 upbm affinity estimate (log intensity, higher = more binding, comparable within an allelic series) | 6.46 upbm affinity estimate (log intensity, higher = more binding, comparable within an allelic series) |  | 6.63 upbm affinity estimate (log intensity, higher = more binding, comparable within an allelic series) |  | 6.47 upbm affinity estimate (log intensity, higher = more binding, comparable within an allelic series) |  | 6.62 upbm affinity estimate (log intensity, higher = more binding, comparable within an allelic series)
4 | ACATGGCG | 6.32 upbm affinity estimate (log intensity, higher = more binding, comparable within an allelic series) | 6.4 upbm affinity estimate (log intensity, higher = more binding, comparable within an allelic series) |  | 6.43 upbm affinity estimate (log intensity, higher = more binding, comparable within an allelic series) |  | 6.38 upbm affinity estimate (log intensity, higher = more binding, comparable within an allelic series) |  | 6.49 upbm affinity estimate (log intensity, higher = more binding, comparable within an allelic series)
5 | CCCGGAGG | 6.31 upbm affinity estimate (log intensity, higher = more binding, comparable within an allelic series) | 6.31 upbm affinity estimate (log intensity, higher = more binding, comparable within an allelic series) |  | 6.41 upbm affinity estimate (log intensity, higher = more binding, comparable within an allelic series) |  | 6.39 upbm affinity estimate (log intensity, higher = more binding, comparable within an allelic series) |  | 6.42 upbm affinity estimate (log intensity, higher = more binding, comparable within an allelic series)
6 | AGCCGAGC | 6.4 upbm affinity estimate (log intensity, higher = more binding, comparable within an allelic series) | 6.26 upbm affinity estimate (log intensity, higher = more binding, comparable within an allelic series) |  | 6.48 upbm affinity estimate (log intensity, higher = more binding, comparable within an allelic series) |  | 6.46 upbm affinity estimate (log intensity, higher = more binding, comparable within an allelic series) |  | 6.45 upbm affinity estimate (log intensity, higher = more binding, comparable within an allelic series)
7 | AATACATA | 7.62 upbm affinity estimate (log intensity, higher = more binding, comparable within an allelic series) | 7.7 upbm affinity estimate (log intensity, higher = more binding, comparable within an allelic series) |  | 7.3 upbm affinity estimate (log intensity, higher = more binding, comparable within an allelic series) |  | 7.6 upbm affinity estimate (log intensity, higher = more binding, comparable within an allelic series) |  | 7.4 upbm affinity estimate (log intensity, higher = more binding, comparable within an allelic series)
8 | GCCTGGCC | 6.59 upbm affinity estimate (log intensity, higher = more binding, comparable within an allelic series) | 6.61 upbm affinity estimate (log intensity, higher = more binding, comparable within an allelic series) |  | 6.46 upbm affinity estimate (log intensity, higher = more binding, comparable within an allelic series) |  | 6.51 upbm affinity estimate (log intensity, higher = more binding, comparable within an allelic series) |  | 6.6 upbm affinity estimate (log intensity, higher = more binding, comparable within an allelic series)
9 | GGCGCTAC | 6.32 upbm affinity estimate (log intensity, higher = more binding, comparable within an allelic series) | 6.38 upbm affinity estimate (log intensity, higher = more binding, comparable within an allelic series) |  | 6.35 upbm affinity estimate (log intensity, higher = more binding, comparable within an allelic series) |  | 6.43 upbm affinity estimate (log intensity, higher = more binding, comparable within an allelic series) |  | 6.32 upbm affinity estimate (log intensity, higher = more binding, comparable within an allelic series)
10 | CCAGCCCA | 6.4 upbm affinity estimate (log intensity, higher = more binding, comparable within an allelic series) | 6.43 upbm affinity estimate (log intensity, higher = more binding, comparable within an allelic series) |  | 6.47 upbm affinity estimate (log intensity, higher = more binding, comparable within an allelic series) |  | 6.48 upbm affinity estimate (log intensity, higher = more binding, comparable within an allelic series) |  | 6.55 upbm affinity estimate (log intensity, higher = more binding, comparable within an allelic series)
11 | CAAGCTCA | 6.51 upbm affinity estimate (log intensity, higher = more binding, comparable within an allelic series) | 6.47 upbm affinity estimate (log intensity, higher = more binding, comparable within an allelic series) |  | 6.46 upbm affinity estimate (log intensity, higher = more binding, comparable within an allelic series) |  | 6.46 upbm affinity estimate (log intensity, higher = more binding, comparable within an allelic series) |  | 6.53 upbm affinity estimate (log intensity, higher = more binding, comparable within an allelic series)
12 | CCGGTCAG | 6.41 upbm affinity estimate (log intensity, higher = more binding, comparable within an allelic series) | 6.5 upbm affinity estimate (log intensity, higher = more binding, comparable within an allelic series) |  | 6.57 upbm affinity estimate (log intensity, higher = more binding, comparable within an allelic series) |  | 6.6 upbm affinity estimate (log intensity, higher = more binding, comparable within an allelic series) |  | 6.53 upbm affinity estimate (log intensity, higher = more binding, comparable within an allelic series)
13 | CCGTCGTC | 6.45 upbm affinity estimate (log intensity, higher = more binding, comparable within an allelic series) | 6.42 upbm affinity estimate (log intensity, higher = more binding, comparable within an allelic series) |  | 6.4 upbm affinity estimate (log intensity, higher = more binding, comparable within an allelic series) |  | 6.44 upbm affinity estimate (log intensity, higher = more binding, comparable within an allelic series) |  | 6.26 upbm affinity estimate (log intensity, higher = more binding, comparable within an allelic series)
14 | AAGTTCCC | 6.43 upbm affinity estimate (log intensity, higher = more binding, comparable within an allelic series) | 6.39 upbm affinity estimate (log intensity, higher = more binding, comparable within an allelic series) |  | 6.56 upbm affinity estimate (log intensity, higher = more binding, comparable within an allelic series) |  | 6.49 upbm affinity estimate (log intensity, higher = more binding, comparable within an allelic series) |  | 6.65 upbm affinity estimate (log intensity, higher = more binding, comparable within an allelic series)
15 | ACGCCTAC | 6.48 upbm affinity estimate (log intensity, higher = more binding, comparable within an allelic series) | 6.44 upbm affinity estimate (log intensity, higher = more binding, comparable within an allelic series) |  | 6.44 upbm affinity estimate (log intensity, higher = more binding, comparable within an allelic series) |  | 6.5 upbm affinity estimate (log intensity, higher = more binding, comparable within an allelic series) |  | 6.46 upbm affinity estimate (log intensity, higher = more binding, comparable within an allelic series)
16 | AGGAGCTG | 6.51 upbm affinity estimate (log intensity, higher = more binding, comparable within an allelic series) | 6.45 upbm affinity estimate (log intensity, higher = more binding, comparable within an allelic series) |  | 6.4 upbm affinity estimate (log intensity, higher = more binding, comparable within an allelic series) |  | 6.4 upbm affinity estimate (log intensity, higher = more binding, comparable within an allelic series) |  | 6.28 upbm affinity estimate (log intensity, higher = more binding, comparable within an allelic series)
17 | TGAGCGCA | 6.52 upbm affinity estimate (log intensity, higher = more binding, comparable within an allelic series) | 6.51 upbm affinity estimate (log intensity, higher = more binding, comparable within an allelic series) |  | 6.51 upbm affinity estimate (log intensity, higher = more binding, comparable within an allelic series) |  | 6.49 upbm affinity estimate (log intensity, higher = more binding, comparable within an allelic series) |  | 6.46 upbm affinity estimate (log intensity, higher = more binding, comparable within an allelic series)
18 | CCACTGCG | 6.48 upbm affinity estimate (log intensity, higher = more binding, comparable within an allelic series) | 6.49 upbm affinity estimate (log intensity, higher = more binding, comparable within an allelic series) |  | 6.5 upbm affinity estimate (log intensity, higher = more binding, comparable within an allelic series) |  | 6.5 upbm affinity estimate (log intensity, higher = more binding, comparable within an allelic series) |  | 6.42 upbm affinity estimate (log intensity, higher = more binding, comparable within an allelic series)
19 | CAGTGTCG | 6.55 upbm affinity estimate (log intensity, higher = more binding, comparable within an allelic series) | 6.52 upbm affinity estimate (log intensity, higher = more binding, comparable within an allelic series) |  | 6.61 upbm affinity estimate (log intensity, higher = more binding, comparable within an allelic series) |  | 6.51 upbm affinity estimate (log intensity, higher = more binding, comparable within an allelic series) |  | 6.58 upbm affinity estimate (log intensity, higher = more binding, comparable within an allelic series)
20 | CCGCTCCC | 6.47 upbm affinity estimate (log intensity, higher = more binding, comparable within an allelic series) | 6.49 upbm affinity estimate (log intensity, higher = more binding, comparable within an allelic series) |  | 6.46 upbm affinity estimate (log intensity, higher = more binding, comparable within an allelic series) |  | 6.35 upbm affinity estimate (log intensity, higher = more binding, comparable within an allelic series) |  | 6.43 upbm affinity estimate (log intensity, higher = more binding, comparable within an allelic series)
21 | AGGCAGCG | 6.62 upbm affinity estimate (log intensity, higher = more binding, comparable within an allelic series) | 6.5 upbm affinity estimate (log intensity, higher = more binding, comparable within an allelic series) |  | 6.59 upbm affinity estimate (log intensity, higher = more binding, comparable within an allelic series) |  | 6.59 upbm affinity estimate (log intensity, higher = more binding, comparable within an allelic series) |  | 6.39 upbm affinity estimate (log intensity, higher = more binding, comparable within an allelic series)
22 | CCGAAAGC | 6.49 upbm affinity estimate (log intensity, higher = more binding, comparable within an allelic series) | 6.52 upbm affinity estimate (log intensity, higher = more binding, comparable within an allelic series) |  | 6.56 upbm affinity estimate (log intensity, higher = more binding, comparable within an allelic series) |  | 6.47 upbm affinity estimate (log intensity, higher = more binding, comparable within an allelic series) |  | 6.52 upbm affinity estimate (log intensity, higher = more binding, comparable within an allelic series)
23 | TGGCGCCA | 6.38 upbm affinity estimate (log intensity, higher = more binding, comparable within an allelic series) | 6.62 upbm affinity estimate (log intensity, higher = more binding, comparable within an allelic series) |  | 6.34 upbm affinity estimate (log intensity, higher = more binding, comparable within an allelic series) |  | 6.49 upbm affinity estimate (log intensity, higher = more binding, comparable within an allelic series) |  | 6.34 upbm affinity estimate (log intensity, higher = more binding, comparable within an allelic series)
